Data reported in PubChem BioAssay (NCATS).
Inconclusive results are not listed. Active and inactive are the calls of the source. Calls follow the shape of the dose curve; as a rule, active = well fitted curve in the direction sought with a large enough effect; inconclusive = small, poorly fitted or top-dose-only effect, or another doubt; inactive = no such curve, though single readings can be large; an effect the other way counts as inactive or inconclusive.

Columns and labels:
[1] = Quantitative High-Throughput drug screen in 47 multiple myeloma cell lines against the NCATS MIPE library collection: FR4_PLB cell viability assay (AID 1918924; also: nearly all actives have a fitted effect of over 35% in size; also: potency is read from the fitted curve at half-maximal effect)
How it was run: (§1)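 Primary qHTS used for cherry-picking: cells at 500/well, library compounds for 48 h (37C, 5% CO2), luminescent ATP assay.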

[2] = Quantitative High-Throughput drug screen in 47 multiple myeloma cell lines against the NCATS MIPE library collection: EJM_DSMZ cell viability assay (AID 1918926; also: nearly all actives have a fitted effect of over 30% in size; also: potency is read from the fitted curve at half-maximal effect)
How it was run: (§2)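 Relative luminescence from CellTiter-Glo served as the viability signal, referenced to DMSO-treated (100%) and cell-free medium (0%) controls. Treatment lasted 48 hours at 37C with 500 cells per well.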

[3] = Quantitative High-Throughput drug screen in 47 multiple myeloma cell lines against the NCATS MIPE library collection: AMO1_DSMZ cell viability assay (AID 1918927; also: nearly all actives have a fitted effect of over 30% in size; also: potency is read from the fitted curve at half-maximal effect)
How it was run: as §2

[4] = Quantitative High-Throughput drug screen in 47 multiple myeloma cell lines against the NCATS MIPE library collection: ARP1_JJKsccF8 cell viability assay (AID 1918928; also: nearly all actives have a fitted effect of over 40% in size; also: potency is read from the fitted curve at half-maximal effect)
How it was run: (§3)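 ATP readout (CellTiter-Glo), 48 h drug incubation, 37 °C/5% CO2, 500 cells per well; normalisation to DMSO (100%) and media-only (0%) controls.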

[5] = Quantitative High-Throughput drug screen in 47 multiple myeloma cell lines against the NCATS MIPE library collection: ARD_JJKsccE7 cell viability assay (AID 1918929; also: potency is read from the fitted curve at half-maximal effect)
How it was run: as §2

[6] = Quantitative High-Throughput drug screen in 47 multiple myeloma cell lines against the NCATS MIPE library collection: Karpas620_DSMZ cell viability assay (AID 1918959); also: nearly all actives have a fitted effect of over 30% in size; also: potency is read from the fitted curve at half-maximal effect
How it was run: as §1

[7] = Quantitative High-Throughput drug screen in 47 multiple myeloma cell lines against the NCATS MIPE library collection: KMM1_JCRB cell viability assay (AID 1918960); also: nearly all actives have a fitted effect of over 30% in size; also: potency is read from the fitted curve at half-maximal effect
How it was run: as §3

[8] = Quantitative High-Throughput drug screen in 47 multiple myeloma cell lines against the NCATS MIPE library collection: KHM11_PLB cell viability assay (AID 1918962); also: nearly all actives have a fitted effect of over 35% in size; also: potency is read from the fitted curve at half-maximal effect
How it was run: as §1

[9] = Quantitative High-Throughput drug screen in 47 multiple myeloma cell lines against the NCATS MIPE library collection: JIM3_ECACC cell viability assay (AID 1918963; also: nearly all actives have a fitted effect of over 35% in size; also: potency is read from the fitted curve at half-maximal effect)
How it was run: as §1

[10] = Quantitative High-Throughput drug screen in 47 multiple myeloma cell lines against the NCATS MIPE library collection: JIM1_ECACC cell viability assay (AID 1918964)
How it was run: as §2

[11] = Quantitative High-Throughput drug screen in 47 multiple myeloma cell lines against the NCATS MIPE library collection: INA6_PLB cell viability assay (AID 1918965; also: nearly all actives have a fitted effect of over 55% in size; also: potency is read from the fitted curve at half-maximal effect)
How it was run: (§4)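 We plated 500 myeloma cells per well, pinned in MIPE 4.0 compounds, and incubated for 48 hours at 37C. ATP was then quantified with CellTiter-Glo, with DMSO and media-only wells defining 100% and 0%.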

[12] = Quantitative High-Throughput drug screen in 47 multiple myeloma cell lines against the NCATS MIPE library collection: Karpas25_ECACC cell viability assay (AID 1918968; also: nearly all actives have a fitted effect of over 35% in size; also: potency is read from the fitted curve at half-maximal effect)
How it was run: as §2

[13] = Quantitative High-Throughput drug screen in 47 multiple myeloma cell lines against the NCATS MIPE library collection: KMS12PE_JCRB cell viability assay (AID 1918972); also: nearly all actives have a fitted effect of over 30% in size; also: potency is read from the fitted curve at half-maximal effect
How it was run: as §4

[14] = Quantitative High-Throughput drug screen in 47 multiple myeloma cell lines against the NCATS MIPE library collection: KMS20_JCRB cell viability assay (AID 1918973); also: nearly all actives have a fitted effect of over 45% in size; also: potency is read from the fitted curve at half-maximal effect
How it was run: as §2

[15] = Quantitative High-Throughput drug screen in 47 multiple myeloma cell lines against the NCATS MIPE library collection: Delta47_JCRB cell viability assay (AID 1918925; also: nearly all actives have a fitted effect of over 45% in size; also: potency is read from the fitted curve at half-maximal effect)
How it was run: as §2

[16] = Quantitative High-Throughput drug screen in 47 multiple myeloma cell lines against the NCATS MIPE library collection: Karpas417_ECACC cell viability assay (AID 1918961); details: Karpas417 myeloma viability, CellTiter-Glo ATP luminescence, 48 h; viability (% of DMSO): at 45.8 µM (top of the series); also: potency is read from the fitted curve at half-maximal effect
How it was run: as §4

[17] = Quantitative High-Throughput drug screen in 47 multiple myeloma cell lines against the NCATS MIPE library collection: JJN3_DSMZ cell viability assay (AID 1918966; also: nearly all actives have a fitted effect of over 50% in size; also: potency is read from the fitted curve at half-maximal effect)
How it was run: as §2

[18] = Quantitative High-Throughput drug screen in 47 multiple myeloma cell lines against the NCATS MIPE library collection: KMS12BM_JCRB cell viability assay (AID 1918971); also: nearly all actives have a fitted effect of over 35% in size; also: potency is read from the fitted curve at half-maximal effect
How it was run: as §4

[19] = Quantitative High-Throughput drug screen in 47 multiple myeloma cell lines against the NCATS MIPE library collection: H1112_PLB cell viability assay (AID 1918967; also: nearly all actives have a fitted effect of over 30% in size; also: potency is read from the fitted curve at half-maximal effect)
How it was run: as §2

[20] = Quantitative High-Throughput drug screen in 47 multiple myeloma cell lines against the NCATS MIPE library collection: KMS27_JCRB cell viability assay (AID 1918970); also: nearly all actives have a fitted effect of over 30% in size; also: potency is read from the fitted curve at half-maximal effect
How it was run: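 ATP-based viability (CellTiter-Glo luminescence) is measured in cells treated 48 h with approved and investigational drugs at 37 °C. Controls are DMSO-only wells for full viability and media-only wells for none.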

Measured: Potency

Clc1cccc(-c2nnnn2Cc2cccnc2)c1Cl
inactive: [1] | [2] | [3] | [4] | [5] | [6] | [7] | [8] | [9] | [10] | [11] | [13] | [14]
active: [12] 16600 nM

COc1cc(C(=O)N2CCC(N3CCN(C)CC3)CC2)ccc1Nc1ncc2c(n1)N(C)c1ccccc1C(=O)N2C
active: [1] 3720 nM | [15] 2640 nM | [4] 2350 nM | [5] 1660 nM | [6] 3320 nM | [7] 1660 nM | [16] 2090 nM | [8] 7430 nM | [11] 935 nM | [17] 3720 nM | [12] 11800 nM | [18] 1870 nM | [13] 1660 nM | [14] 13200 nM

Cc1nc2cnc3ccc(C#Cc4cccnc4)cc3c2n1-c1ccc(C(C)(C)C#N)cc1
inactive: [7]
active: [1] 118 nM | [15] 16.6 nM | [2] 1660 nM | [9] 148 nM | [11] 83.3 nM | [17] 935 nM | [19] 166 nM | [12] 26.4 nM | [14] 14.8 nM

O=c1[nH]c(=O)n(C2CCCO2)cc1F (stereo not given)
inactive: [1] | [15] | [3] | [4] | [5] | [6] | [7] | [8] | [10] | [17] | [19] | [12] | [20] | [13]
active: [18] 19100 nM

COCCn1c2c([n+](Cc3cnccn3)c1C)C(=O)c1ccccc1C2=O
active: [1] 10.5 nM | [15] 16.6 nM | [2] 7.4 nM | [4] 11.8 nM | [8] 29.6 nM | [9] 26.4 nM | [17] 2.3 nM | [19] 52.6 nM | [18] 41.8 nM | [14] 23.5 nM

COc1ccc2c(OCc3nnc4ccc(-c5ccccc5)nn34)ccnc2c1
inactive: [1] | [15] | [3] | [4] | [6] | [7] | [9] | [19] | [18]

Nc1ccc(C(=O)c2cc3c(ccc4ccccc43)[nH]2)cc1
active: [1] 1180 nM | [15] 1870 nM | [2] 4180 nM | [4] 2960 nM | [11] 2640 nM | [17] 7430 nM | [18] 2640 nM

CC(C)=CCCC(C)=CCCC(C)=CCSc1ccccc1C(=O)O
active: [1] 1180 nM | [15] 2350 nM | [4] 1180 nM | [7] 187 nM | [16] 235 nM | [8] 1180 nM | [11] 18700 nM | [17] 1180 nM | [12] 2350 nM | [18] 1660 nM | [14] 5260 nM

CS(=O)(=O)c1ccc(-c2cnc(N)c(C(=O)Nc3ccccc3)n2)cc1
active: [1] 18700 nM | [19] 4180 nM
inactive: [5] | [6] | [17] | [14]

CN(C1CCc2c(c3ccccc3n2CC(=O)O)C1)S(=O)(=O)c1ccc(F)cc1 (stereo not given)
inactive: [1] | [9] | [11] | [19]
active: [2] 11800 nM | [3] 2640 nM | [5] 5260 nM | [6] 2960 nM | [7] 2350 nM | [16] 743 nM | [12] 2090 nM | [20] 1180 nM | [13] 5260 nM

Cc1cc(Nc2cc(N3CCN(C)CC3)nc(Sc3ccc(NC(=O)C4CC4)cc3)n2)n[nH]1
active: [15] 3720 nM | [2] 14800 nM | [3] 372 nM | [4] 7430 nM | [6] 33.2 nM | [7] 5900 nM | [16] 7430 nM | [8] 1320 nM | [9] 5260 nM | [17] 16600 nM | [12] 18700 nM | [20] 11.8 nM | [13] 166 nM | [14] 4690 nM

Nc1nccc(Oc2ccc(NC(=O)c3c[nH]cc(-c4ccc(F)cc4)c3=O)cc2F)c1Cl
active: [15] 16600 nM | [2] 5900 nM | [3] 2350 nM | [4] 14800 nM | [5] 6620 nM | [7] 2960 nM | [8] 18700 nM | [17] 20900 nM | [19] 20900 nM | [12] 16600 nM | [18] 16600 nM
inactive: [13]

C1Cc2[nH]nc(-c3nn[nH]n3)c2C1
inactive: [1] | [2] | [3] | [6] | [7] | [11] | [19] | [20] | [18] | [13]
